Structures are written as SMILES. In all, about 190,000 compounds went through this assay and about 3,500 (1.8%) were called active.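 How the source made its calls: active means inhibition above a set limit, 3 SD over mean compound inhibition (cut at about 8.4% in these data); inactive means the rest.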 The entries come from a sample that favours actives as a whole.

The assay can be described thus: RAM signaling blockers in budding yeast – dse1pr::URA3 reporter, 5-FOA selection, primary screen (AID 868).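 Further: 0% = DMSO-only wells with no growth and 100% = 10 µM 1-NA-PP1 full growth; inhibition rescues growth on 5-FOA so higher OD means more RAM inhibition.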 To be noted: S. cerevisiae dse1pr::URA3 reporter, 5-FOA growth OD615, 2 d; at 50 µM; hits give high values; analog-sensitive cbk1-as2 kinase mutant strain.
In general, inhibition refers to the drop in the measured response relative to a control, in per cent. For the molecule `CN1CCN(S(=O)(=O)c2cccc(C(=O)N3CCc4ccccc43)c2)CC1`, the inhibition was 1.24% (inactive).
With `CCOC(=O)C1=C(C)N=C2c3ccccc3C(=O)C2C1c1ccc(Br)cc1` (stereo not given), the inhibition is 1.62% (inactive).
Consider `N#Cc1nc(Cc2ccccc2)oc1NCCc1ccccc1`, for which the inhibition is 2.28% (inactive).
As for `C=CCN(CC=C)C(=O)COC(=O)c1n[nH]c2ccccc12`, the inhibition was 2.26% (inactive).
As for `Cc1c(N=Nc2ccc(N(C)C)cc2)c(=O)n(-c2ccccc2)n1C`, the figure is 25.4% (active); as for `O=C(c1nnc(-c2ccc(Cl)cc2)o1)C1CCCC1`, 2.68% (inactive).
For `O=C(O)c1n[nH]nc1-c1ccccc1`, the inhibition was 0.27% (inactive).
As for `Cc1cc(C)n(-c2ccc3nncn3n2)n1`, the figure is 1.87% (inactive).
Take `CCn1c(COc2ccccc2)nnc1SCC(=O)Nc1ccc2c(c1)OCCO2`: the inhibition is 9.4% (active).
For `CN1/C(=C\C(=O)c2cccnc2Cl)C(C)(C)c2ccccc21`, the inhibition is 0.13% (inactive).
In the case of `CCOC(=O)N1CCN(C(=O)c2cc3c(-c4ccc(Cl)cc4)nn(C)c3s2)CC1`, the inhibition was -0.35% (inactive).
In the case of `COc1ccc(C2CC(c3cccs3)=NN2c2nc(C)c(C(C)=O)s2)cc1OC` (stereo not given), the inhibition is 9.6% (active).
Regarding `COc1ccccc1C1CC(=O)n2c(nc(-c3ccccc3)c2-c2ccccc2)S1` (stereo not given), the inhibition is 8.41% (active).
As for `CCOC(=O)C1CCCN(C(=O)COc2ccc(N(C)S(=O)(=O)c3ccc(C)cc3)cc2)C1` (stereo not given), the figure is -0.86% (inactive); as for `Cc1ccc(OCCCn2c(=O)oc3ccccc32)cc1`, 0.62% (inactive); as for `O=C(CCS(=O)(=O)Cc1ccccc1)Nc1ccc2c(c1)OCCO2`, 3.16% (inactive).
On to `C=CCOC(=O)C1=C(C)NC(SCC(=O)OCC)=C(C#N)C1c1ccc(C)cc1` (stereo not given), for which the inhibition was 17.7% (active).
`CC(C)C(=O)Nc1oc(-c2ccccc2)cc1C#N`: the inhibition was 1.62% (inactive).
`O=C(CCC1CCCN(Cc2ccc(O)c(Cl)c2)C1)NCc1ccccc1F` (stereo not given): the inhibition was 1.23% (inactive).
As for `CC1CCCN(CC(O)COCc2ccccc2)C1` (stereo not given), the inhibition is 3.48% (inactive).
As to `COc1ccc(C2CC(=O)n3c(nc4ccccc43)S2)cc1OC` (stereo not given), the inhibition is 3.3% (inactive).
On to `S=C1Nc2cc(Cl)ccc2Sc2ccccc21`, for which the inhibition is 0% (inactive).
For the molecule `COCCCNC(=S)NNC(=O)C(O)(c1ccccc1)c1ccccc1`, the inhibition was 1.35% (inactive).
On to `CN1CCNC(=O)C1CC(=O)N1CC=C(c2ccc(F)cc2)CC1` (stereo not given), for which the inhibition is -0.5% (inactive).
The result for `Cc1cc(C)cc(C(=O)N(CCc2ccccc2)C2=CC3CCC(C2)N3C)c1` (stereo not given) reads 0.13% (inactive); that for `O=C(c1ccc(Cl)cc1)c1cnc(Nc2ccccc2)s1`, 3.49% (inactive); that for `CC1CCCCC1NC(=O)CN1CCC(O)(c2ccc3c(c2)OCO3)CC1` (stereo not given), 0.68% (inactive).
As for `Cc1cc(C)c(C2C3=C(Nc4c2c(C)nn4-c2ccccn2)c2ccccc2C3=O)c(C)c1` (stereo not given), the inhibition is 9.18% (active).
Turning to `O=c1oc(/C=C/c2ccccc2)nc2ccccc12`, the inhibition was 1.38% (inactive).
For the molecule `Cc1cccc(Oc2c([N+](=O)[O-])c(=O)n(C)c3ccccc23)c1`, the inhibition was 2.19% (inactive).
Consider `O=C1Oc2ccccc2C(=O)/C1=C/c1ccccc1O`, for which the inhibition is 0.25% (inactive).
`CCCCNC(=O)c1c[nH]c2ccc(S(=O)(=O)Nc3ccc(OCC)cc3)cc2c1=O`: the inhibition is 5.33% (inactive).
With `COc1ccc(/C=C2/SC(=O)N(CCCCCC(=O)Nc3ccccc3C(=O)O)C2=S)cc1`, the inhibition is 9.16% (active).
In the case of `CC1Cc2ccccc2N1C(=O)c1cc2sccc2n1Cc1ccccc1` (stereo not given), the inhibition is 2.9% (inactive).
As for `CCn1cc(C(=O)N/N=C(/C)c2ccc(F)cc2)c(=O)c2cc(F)c(N3CCCC3)cc21`, the figure is 0.79% (inactive).
The result for `COc1ccc(/C(C)=N/Nc2cc(C(F)(F)F)ccc2Cl)c(OC)c1` reads 13.5% (active); that for `CCOc1ncccc1C(=O)OCC(=O)NC1CC1`, -0.99% (inactive); that for `COc1cccc2cc(/C(C)=N/NC(=O)c3ccco3)oc12`, 1.11% (inactive).
Turning to `CCOc1ccc(Oc2nc(C)cc(OC)n2)nn1`, the inhibition is 0.41% (inactive).
In the case of `COc1ccc(-n2cnc3cc(C(=O)NC4CCCC4)ccc32)cc1`, the inhibition was -0.87% (inactive).
Take `C=CCOc1c(CNn2cn[nH]c2=S)cccc1OC`: the inhibition is 0.75% (inactive).
Consider `C=CCO/N=C(\C)c1c(O)c(C)c(-c2ccccc2)n(-c2ccccc2)c1=O`, for which the inhibition was 14.2% (active).
For the molecule `O=S(=O)(c1ccc2c(c1)OCCO2)N1CCc2ccccc21`, the inhibition is 2.45% (inactive).
Consider `COc1ccc(NC(=O)COC(=O)c2ccc(NS(=O)(=O)/C=C/c3ccccc3)cc2)cc1`, for which the inhibition was 4.45% (inactive).
On to `COCC(C)n1c(C)cc(C(=O)COc2ccc(C)nc2[N+](=O)[O-])c1C` (stereo not given), for which the inhibition was 1.49% (inactive).
As to `O=C(/C=C/c1ccccc1Cl)Nc1ccc(S(=O)(=O)Nc2ncccn2)cc1`, the inhibition is 5.65% (inactive).
Turning to `CC(C(=O)NC1CCCC1)N(c1ccc(Oc2ccccc2)cc1)S(C)(=O)=O` (stereo not given), the inhibition is -0.13% (inactive).
On to `Cc1[nH][nH]c(=O)c1N=Nc1ccccc1`, for which the inhibition is 2.99% (inactive).
In the case of `O=C(O)CSc1nnc(-c2ccc3c(c2)OCO3)n1-c1ccccc1`, the inhibition was 3.54% (inactive).
As to `CCCCc1nc(NCc2ccccc2)c(C#N)c2c1CCCC2`, the inhibition is 8.74% (active).
Turning to `COc1ccccc1CNC(=O)CCn1c(=O)sc2ccccc21`, the inhibition was 8.77% (active).
The result for `Cc1ccc(C(=O)c2c(NC(=O)c3ccccc3)sc(C)c2C)cc1` reads 12.9% (active); that for `COc1cc(/C=C2/C(=O)ON=C2C)ccc1OCc1cccc(F)c1`, 1.59% (inactive); that for `COc1ccc(C2CC(c3cccs3)=NN2C(=O)CSc2nncs2)cc1OC` (stereo not given), -0.13% (inactive).
On to `CCOC(=O)c1cnc(-c2ccccc2)nc1Oc1ccc(C)cc1`, for which the inhibition was 6.51% (inactive).
As for `O=C(NN1C(=O)C2C3C=CC(O3)C2C1=O)c1ccncc1` (stereo not given), the inhibition is 2.74% (inactive).
With `CC1CCN(c2ccc([N+](=O)[O-])cc2C(N)=O)CC1`, the inhibition is 1.09% (inactive).
Regarding `COc1ccc(OC)c(-n2c(=S)[nH]c3cc(C(=O)N4CCCCC4)ccc3c2=O)c1`, the inhibition is 8.46% (active).
For `CCOC(=O)C/C(C)=N\Nc1ccc([N+](=O)[O-])cc1[N+](=O)[O-]`, the inhibition is 0% (inactive).
Consider `N#Cc1ccc(-c2ccc(F)cc2)nc1Sc1ccccc1`, for which the inhibition was 9.92% (active).

The values are drawn from PubChem BioAssay AID868 (SRMLSC, 2007).
